Consider 26 compounds from PubChem BioAssay (EPA / NIEHS).

SMILES strings stand for the structures. Inconclusive results are not listed. Activity calls are given as the source filed them. How the source made its calls, unless noted: active means hit-call score of the fitted dose curve at least 0.9, where 1 is the maximum; inactive means score below 0.9.

As usually defined, the AC50 is the concentration giving half of the maximal activity seen.

The first test deals with Thyroperoxidase (TPO), gene 54314. The test can be described thus: CCTE_Simmons_AUR_rTPO: CCTE's Amplex UltraRed Assay for Thyroperoxidase (TPO) Inhibition, Simmons Lab (AID 2283662; active means hit-call score of the fitted dose curve at least 0.9, where 1 is the maximum;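 on AC50: potency for loss of signal meaning inhibition of peroxidase activity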). The method in brief:
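Endpoint is decreased Amplex UltraRed fluorescence after a 30-min, 37C reaction of rat thyroid microsomes with 300 uM H2O2. Eight test concentrations (5 nM–87.5 uM final) in 0.5% DMSO, three biological replicates each.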
As to `CCCc1ccc(O)cc1`, the outcome was inactive.

On to `CC(=O)OC/C=C(C)/C=C/C=C(C)/C=C/C1=C(C)CCCC1(C)C`, for which the AC50 was 50.9 µM (active).

For the compound `CC(=O)Nc1cc(S(=O)(=O)O)cc2cc(S(=O)(=O)O)c(N=Nc3ccccc3)c(O)c12`, the AC50 is 40.8 µM (active).

In the case of `CC(C)(C)c1cccc(O)c1`, the AC50 is 18.9 µM (active).

Turning to `O=c1cc(-c2ccc(O)cc2)oc2cc(O)cc(O)c12`, the AC50 was 4.81 µM (active).

Take `O=C1OC2(c3ccc(O)cc3Oc3cc(O)ccc32)c2ccccc21`: the AC50 is 10.2 µM (active).

Test system in the next test: not listed separately
In words: CCTE_Simmons_CellTiterGLO_HEK293T: Viability Assessment in CCTE's Assays for Thyroperoxidase (TPO) Inhibition, Simmons Lab (AID 2283665; active means hit-call score of the fitted dose curve at least 0.9, where 1 is the maximum;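 on AC50: cells exposed to compound for 24 h before readout; actives reduce ATP signal below DMSO vehicle meaning cytotoxicity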). The method in brief: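 HEK293T cells in DMEM with 1% FBS, dosed 24 h at 37C with 8 concentrations, 5 nM–87.5 uM final, 0.5% DMSO. ATP measured by CellTiter Glo luminescence; loss of signal vs DMSO, three biological replicates.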
For orientation: Cellular ATP, detected with luciferase, serves as a proxy for viable cell number.
As to `CCCc1ccc(O)cc1`, the half-maximal activity concentration (AC50) is 87.9 µM (active).

For `CC(=O)OC/C=C(C)/C=C/C=C(C)/C=C/C1=C(C)CCCC1(C)C`, the compound was classed as inactive.

On to `CC(=O)Nc1cc(S(=O)(=O)O)cc2cc(S(=O)(=O)O)c(N=Nc3ccccc3)c(O)c12`, for which the AC50 is 17.3 µM (active).

With `CC(C)(C)c1cccc(O)c1`, the result was inactive.

For `O=c1cc(-c2ccc(O)cc2)oc2cc(O)cc(O)c12`, the outcome was inactive.

On to `O=C1OC2(c3ccc(O)cc3Oc3cc(O)ccc32)c2ccccc21`, for which the outcome was inactive.

Test system in the next test: not listed separately
In words: STM_H9_OrnCyssISnorm_ratio: Stemina devTOX quickPredict H9 human embryonic stem cell (hESC)-based Assay for Ornithine (ORN):Cystine (CYSS) Ratio (AID 2283714; active means hit-call score of the fitted dose curve at least 0.9, where 1 is the maximum). The gist of the method: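 Steps: H9 hESCs in pluripotent state dosed 72h, medium plus compound renewed every 24h; conditioned medium from the final 24h deproteinized in 40% acetonitrile; ORN and CYSS quantified by UPLC-HRMS with C13 spike-ins; ratio relative to vehicle.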
In the case of `CCCCN(CCO)CCO`, the outcome was inactive.

With `CC(=O)C1=C(C)[C@@H]2C[C@@]3(C1)[C@H](C)CC[C@H]3C2(C)C`, the outcome was inactive.

As to `CC(=O)OC/C=C(C)/C=C/C=C(C)/C=C/C1=C(C)CCCC1(C)C`, the AC50 was 78.1 µM (active).

On to `O=C1CCCCCCCCCCCC(=O)OCCO1`, for which the AC50 was 13.2 µM (active).

With `CCOC(=O)C=Cc1ccccc1`, the AC50 is 24.8 µM (active).

Read-out in the next test: not listed separately
In words: CEETOX_H295R_MTT_cell_viability: Viability Assessment in the CeeTox HT-H295R MTT Assay (AID 2283718).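 On AC50: curve fitted both ways so AC50 may mark viability loss or gain.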 The method in brief: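 MTT reduction (0.5 mg/ml, 4 h at 37 C; absorbance at 570 and 650 nm) gave viability as background-corrected percent change versus controls. H295R cells had 48 h forskolin (10 uM) prestimulation, then 48 h chemical exposure at 0.1% DMSO.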
With `CCCCCC1C(=O)CCC1CC(=O)OC` (configuration not stated), the call was inactive.

`COc1ccc2[nH]cc(CCNC(C)=O)c2c1`: the compound was classed as inactive.

As to `OCC=Cc1ccccc1`, the result was inactive.

On to `CCCc1ccc(O)cc1`, for which the outcome was inactive.

As to `CCCCCC(=O)O[C@]1(C(C)=O)CC[C@H]2[C@@H]3CCC4=CC(=O)CC[C@]4(C)[C@H]3CC[C@@]21C`, the half-maximal activity concentration (AC50) was 13.4 µM (active).

Take `CCCCCCCCCCCCN1CCOCC1`: the result was inactive.

As for `CC(=O)c1ccc2ccccc2c1`, the outcome was inactive.

Turning to `CC(=N[Si](C)(C)C)O[Si](C)(C)C`, the call was inactive.

Take `CC(=O)C1=C(C)[C@@H]2C[C@@]3(C1)[C@H](C)CC[C@H]3C2(C)C`: the AC50 is 50 µM (active).

Regarding `CC=CC(=O)C1=C(C)C=CCC1(C)C`, the compound was called inactive.

As for `O=C(OCc1ccccc1)c1ccccc1O`, the call was inactive.

Consider `CC(=O)OC/C=C(C)/C=C/C=C(C)/C=C/C1=C(C)CCCC1(C)C`, for which the AC50 was 73.7 µM (active).

For `c1ccc(OCCOc2ccccc2)cc1`, the compound was classed as inactive.

Turning to `CC(C)(C)c1cccc(O)c1`, the compound was called inactive.

For `COc1cc(OC)c2ccc(=O)oc2c1`, the compound was called inactive.

For the compound `OCCCO`, the compound was classed as inactive.

As to `COC(=O)c1cccc(C(=O)OC)c1`, the outcome was inactive.

For `COC(=O)C(C)Oc1ccc(Oc2ncc(C(F)(F)F)cc2Cl)cc1` (configuration not stated), the compound was called inactive.

On to `CCCCCCCCCCOC(=O)c1ccccc1C(=O)OCCCCCCCC`, for which the result was inactive.

Consider `c1coc(CNc2ncnc3nc[nH]c23)c1`, for which the compound was classed as inactive.
